Assay results: PubChem BioAssay AID1159580 (chemical genetic matrix, 2015)
“And” between values parts separate entries of the source, which are not always exact repeats. Identical values can stand only once. About 2,000 (36%) of roughly 5,500 compounds were called active. Not shown: some 18% with an inconclusive outcome. Rule as the data show it: active = normalized growth mostly below about 0.91 (no sharp cut-off); inconclusive = no clear call, values can overlap the other calls; inactive = mostly above about 0.92. Some of the results follow.

Test: chemical genetic growth profiling, strain panel (AID 1159580);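 also: tested at 20 µM; growth read once vehicle control cultures reached saturation at 30 °C; 1 = growth at the plate median or of vehicle wells; lower values mean less growth of the strain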
Details: S. cerevisiae deletion strains, growth OD

Measured: normalized growth

O=C(Oc1ccccc1C(=O)O)c1ccccc1O
inactive: locus YAL013W, strain DEP1, stronger effect = lower value 0.985 | locus YAL021C, strain ccr4, stronger effect = lower value 1 | locus YAL026C, strain drs2, stronger effect = lower value 0.982 | locus YAL030W, strain snc1, stronger effect = lower value 0.979 | locus YBL061C, strain skt5, stronger effect = lower value 0.973 | locus YBR009C, strain hhf1, stronger effect = lower value 1.01 | locus YBR021W, strain FUR4, stronger effect = lower value 1 | locus YBR023C, strain chs3, stronger effect = lower value 1 | locus YBR171W, strain sec66, stronger effect = lower value 0.941 | locus YBR229C, strain ROT2, stronger effect = lower value 0.955 | locus YBR231C, strain swc5, stronger effect = lower value 0.984 | locus YBR279W, strain paf1, stronger effect = lower value 1 | locus YCL011C, strain gbp2, stronger effect = lower value 0.975 | locus YCL016C, strain dcc1, stronger effect = lower value 1 | locus YCL029C, strain bik1, stronger effect = lower value 0.985 | locus YCL069W, strain vba3, stronger effect = lower value 0.986 | locus YCR088W, strain abp1, stronger effect = lower value 0.972 | locus YDL005C, strain med2, stronger effect = lower value 0.944 | locus YDL035C, strain GPR1, stronger effect = lower value 0.964 | locus YDL040C, strain nat1, stronger effect = lower value 0.982 | locus YDL074C, strain BRE1, stronger effect = lower value 0.974 | locus YDL101C, strain DUN1, stronger effect = lower value 0.98 | locus YDL185W, strain tfp1, stronger effect = lower value 0.961 | locus YDL192W, strain arf1, stronger effect = lower value 0.977 | locus YDR001C, strain nth1, stronger effect = lower value 0.953 | locus YDR069C, strain doa4, stronger effect = lower value 0.971 | locus YDR101C, strain arx1, stronger effect = lower value 0.944 | locus YDR137W, strain rgp1, stronger effect = lower value 0.972 | locus YDR159W, strain sac3, stronger effect = lower value 0.978 | locus YDR162C, strain NBP2, stronger effect = lower value 0.97 | locus YDR195W, strain ref2 0.897 | locus YDR297W, strain sur2, stronger effect = lower value 0.997 | locus YDR318W, strain mcm21, stronger effect = lower value 1 | locus YDR334W, strain swr1, stronger effect = lower value 0.942 | locus YDR335W, strain msn5, stronger effect = lower value 0.975 | locus YDR388W, stronger effect = lower value 0.976 | locus YDR392W, strain spt3, stronger effect = lower value 1 | locus YDR502C, strain sam2, stronger effect = lower value 0.996 | locus YEL003W, strain gim4, stronger effect = lower value 0.979 | locus YEL037C, strain rad23, stronger effect = lower value 0.965 | locus YEL061C, strain CIN8 (second series), stronger effect = lower value 0.978 | locus YEL061C, strain CIN8, stronger effect = lower value 0.984 | locus YER015W, strain faa2, stronger effect = lower value 0.989 | locus YER016W, strain bim1, stronger effect = lower value 1 | locus YER110C, stronger effect = lower value 0.983 | locus YER111C, strain swi4, stronger effect = lower value 0.95 | locus YER155C, strain BEM2 (second series), stronger effect = lower value 0.99 | locus YER155C, strain BEM2, stronger effect = lower value 0.997 | locus YER167W, strain BCK2, stronger effect = lower value 1 | locus YFR010W, strain ubp6, stronger effect = lower value 0.966 | locus YGL078C, strain dbp3, stronger effect = lower value 1.01 | locus YGL086W, strain mad1, stronger effect = lower value 0.976 | locus YGL167C, strain pmr1, stronger effect = lower value 0.937 | locus YGL173C, strain kem1, stronger effect = lower value 0.979 | locus YGL227W, strain vid30, stronger effect = lower value 0.98 | locus YGL240W, strain doc1, stronger effect = lower value 0.985 | locus YGL248W, strain PDE1, stronger effect = lower value 0.99 | locus YGL253W, strain hxk2, stronger effect = lower value 0.968 | locus YGR135W, strain pre9, stronger effect = lower value 1.06 | locus YGR252W, strain gcn5, stronger effect = lower value 1.09 | locus YHR013C, strain ard1, stronger effect = lower value 0.963 | locus YHR027C, strain rpn1, stronger effect = lower value 0.985 | locus YHR030C, strain SLT2, stronger effect = lower value 0.977 and 1 | locus YHR079C, strain IRE1 (second series), stronger effect = lower value 0.98 | locus YHR079C, strain IRE1, stronger effect = lower value 0.987 | locus YHR094C, strain hxt1, stronger effect = lower value 0.977 | locus YHR129C, strain ARP1, stronger effect = lower value 0.955 | locus YHR142W, strain chs7, stronger effect = lower value 0.982 | locus YHR200W, strain rpn10, stronger effect = lower value 0.987 | locus YIL066C, strain RNR3, stronger effect = lower value 0.971 | locus YIL073C, strain SPO22, stronger effect = lower value 1.03 | locus YIL125W, strain kgd1, stronger effect = lower value 0.992 | locus YIR030C, strain dcg1, stronger effect = lower value 0.992 | locus YJL092W, strain hpr5, stronger effect = lower value 0.961 | locus YJL095W, strain BCK1 (second series), stronger effect = lower value 0.972 | locus YJL095W, strain BCK1, stronger effect = lower value 1.02 and 0.96 | locus YJL115W, strain asf1, stronger effect = lower value 0.956 | locus YJL129C, strain trk1, stronger effect = lower value 0.955 | locus YJL134W, strain LCB3, stronger effect = lower value 0.985 | locus YJL154C, strain vps35, stronger effect = lower value 0.933 | locus YJL164C, strain tpk1, stronger effect = lower value 1.01 | locus YJL166W, strain qcr8, stronger effect = lower value 0.964 | locus YJL168C, strain set2, stronger effect = lower value 0.988 | locus YJL187C, strain SWE1 (second series), stronger effect = lower value 0.966 | locus YJR043C, strain POL32, stronger effect = lower value 0.975 | locus YJR066W, strain TOR1, stronger effect = lower value 0.937 | locus YJR075W, strain HOC1, stronger effect = lower value 0.978 | locus YKL009W, strain mrt4, stronger effect = lower value 0.971 | locus YKL068W, stronger effect = lower value 0.978 | locus YKL085W, strain MDH1 (second series), stronger effect = lower value 0.998 | locus YKL085W, strain MDH1, stronger effect = lower value 0.998 | locus YKL160W, strain elf1, stronger effect = lower value 0.969 | locus YKR001C, strain vps1, stronger effect = lower value 0.986 | locus YKR026C, strain gcn3, stronger effect = lower value 0.923 | locus YKR091W, strain srl3, stronger effect = lower value 0.984 | locus YLL001W, strain dnm1, stronger effect = lower value 0.944 | locus YLL026W, stronger effect = lower value 1 | locus YLL041C, strain sdh2, stronger effect = lower value 0.968 | locus YLR027C, strain aat2, stronger effect = lower value 0.984 | locus YLR039C, strain RIC1, stronger effect = lower value 0.991 | locus YLR058C, strain SHM2, stronger effect = lower value 0.971 | locus YLR102C, strain apc9, stronger effect = lower value 0.993 | locus YLR113W, strain HOG1, stronger effect = lower value 0.906 | locus YLR221C, strain rsa3, stronger effect = lower value 1 | locus YLR258W, strain gsy2, stronger effect = lower value 0.974 | locus YLR262C, strain YPT6 (second series), stronger effect = lower value 0.925 | locus YLR262C, strain YPT6, stronger effect = lower value 0.908 | locus YLR268W, strain sec22, stronger effect = lower value 0.978 | locus YLR320W, strain mms22, stronger effect = lower value 1 | locus YLR330W, strain CHS5, stronger effect = lower value 0.988 | locus YLR342W, strain FKS1 (second series), stronger effect = lower value 1 | locus YLR342W, strain FKS1, stronger effect = lower value 0.979 | locus YLR357W, strain rsc2, stronger effect = lower value 0.958 | locus YLR370C, strain arc18, stronger effect = lower value 0.986 | locus YLR371W, strain rom2, stronger effect = lower value 0.998 | locus YLR384C, strain iki3, stronger effect = lower value 0.967 | locus YLR418C, strain cdc73, stronger effect = lower value 1.03 | locus YML016C, strain PPZ1, stronger effect = lower value 0.987 | locus YML032C, strain rad52, stronger effect = lower value 0.976 | locus YML120C, strain ndi1, stronger effect = lower value 0.967 | locus YML124C, strain tub3, stronger effect = lower value 0.992 | locus YMR058W, strain fet3, stronger effect = lower value 0.995 | locus YMR078C, strain ctf18, stronger effect = lower value 0.988 | locus YMR125W, strain sto1, stronger effect = lower value 0.93 | locus YMR129W, stronger effect = lower value 0.968 | locus YMR205C, strain PFK2, stronger effect = lower value 0.96 | locus YMR223W, strain ubp8, stronger effect = lower value 1.02 | locus YMR231W, strain pep5, stronger effect = lower value 0.956 | locus YMR307W, strain GAS1, stronger effect = lower value 0.999 | locus YNL067W, strain RPL9B, stronger effect = lower value 0.98 | locus YNL071W, strain lat1, stronger effect = lower value 0.971 | locus YNL153C, strain GIM3, stronger effect = lower value 0.982 | locus YNL183C, strain NPR1, stronger effect = lower value 0.921 | locus YNL209W, strain ssb2, stronger effect = lower value 0.981 | locus YNL233W, strain BNI4, stronger effect = lower value 0.988 | locus YNL248C, strain rpa49, stronger effect = lower value 0.997 | locus YNL250W, strain rad50, stronger effect = lower value 0.995 | locus YNL271C, strain bni1, stronger effect = lower value 0.993 | locus YNL298W, strain CLA4, stronger effect = lower value 1.01 | locus YNL307C, strain MCK1, stronger effect = lower value 0.986 | locus YNL322C, strain KRE1 (second series), stronger effect = lower value 0.963 | locus YNR049C, strain mso1, stronger effect = lower value 0.967 | locus YNR052C, strain pop2, stronger effect = lower value 0.988 | locus YOL006C, strain TOP1, stronger effect = lower value 1.02 | locus YOL012C, strain htz1 0.938 | locus YOL147C, strain pex11, stronger effect = lower value 0.993 | locus YOR001W, strain rrp6, stronger effect = lower value 0.984 | locus YOR061W, strain CKA2, stronger effect = lower value 0.972 | locus YOR069W, strain VPS5, stronger effect = lower value 0.986 | locus YOR070C, strain gyp1, stronger effect = lower value 0.994 | locus YOR080W, strain dia2, stronger effect = lower value 0.963 | locus YOR083W, strain WHI5, stronger effect = lower value 0.996 | locus YOR106W, strain vam3, stronger effect = lower value 0.958 | locus YOR136W, strain idh2, stronger effect = lower value 0.982 | locus YOR144C, strain elg1, stronger effect = lower value 0.984 | locus YOR184W, strain ser1, stronger effect = lower value 0.986 | locus YOR231W, strain MKK1, stronger effect = lower value 0.959 | locus YOR265W, strain rbl2, stronger effect = lower value 0.98 | locus YOR270C, strain vph1, stronger effect = lower value 0.931 | locus YOR290C, strain snf2, stronger effect = lower value 1 | locus YOR316C, strain cot1, stronger effect = lower value 0.97 | locus YPL051W, strain arl3, stronger effect = lower value 0.993 | locus YPL055C, strain LGE1, stronger effect = lower value 0.992 | locus YPL078C, strain atp4, stronger effect = lower value 0.962 | locus YPL106C, strain sse1, stronger effect = lower value 0.99 | locus YPL240C, strain hsp82, stronger effect = lower value 0.982 | locus YPL256C, strain CLN2, stronger effect = lower value 0.98 | locus YPR119W, strain clb2, stronger effect = lower value 0.985 | locus YPR141C, strain kar3, stronger effect = lower value 0.979 | locus YPR163C, strain tif3, stronger effect = lower value 0.986 | locus YPR167C, strain met16, stronger effect = lower value 0.998 | strain wtn01, stronger effect = lower value 1.02
